Data from PubChem BioAssay.
The source made the active and inactive calls.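 The calls were made as follows, unless noted: active = visual image review flags a hit and inhibition of aggregation exceeds 20%; inconclusive = visual hit but inhibition at or below 20%; inactive = no hit on visual image review.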

Legend:
[1] = inhibitors of TNFa-induced NFkB p65 translocation, primary screen, imaging, HUVEC, MLSMR starter and 10KST1 sets (AID 438;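 active = inhibition above 20% together with a positive visual image hit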;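 also: compound added about 3h40 before a 20 min TNFalpha stimulation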;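 as to inhibition: signal is the nuclear over cytoplasmic p65 intensity ratio per well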); settings: HUVEC TNFa-induced p65 nuclear translocation; cell count: measured here: nuclei count (cytotoxicity indicator), at 2.08 µM; inhibition: at 2 µM, stronger effect = higher value, 0% TNFa-plus-vehicle, 100% no-TNFa wells
[2] = inhibitors of mutant huntingtin aggregation, primary screen, imaging, exon1htt(103Q)mCFP cells, high-content imaging (AID 483); settings: exon1htt(103Q)mCFP cell line, aggregate imaging, at 2 µM; inhibition of aggregation: stronger effect = higher value; nuclei count: measured here: cell count, toxicity;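 also: compound exposure lasted 3 days before fixation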;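 as to nuclei count: percent of the per-plate median nuclei count of sample wells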
[3] = inhibitors of E-selectin induction by TNFa, primary screen, imaging, HUVEC, immunofluorescence, MLSMR starter and 10KST1 sets (AID 487;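 active = visually confirmed hit in the image check and inhibition above 20%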;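 as to inhibition: signal is fraction of cell area covered by stained E-selectin grains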;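 as to nuclei count: 100% = median nuclei count of all wells on the same plate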); settings: HUVEC TNFalpha-induced E-selectin immunofluorescence imaging, at 2 µM; inhibition: stronger effect = higher value; nuclei count: measured here: cell number, toxicity
[4] = molecular target: Voltage-gated potassium channel subunit beta-2 (Rattus norvegicus) (UniProt P62483); test: KvBeta enzyme negative modulators, primary screen, biochemical, NADPH fluorescence (AID 622;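 active = fluorescence slope higher than the sample average by over 3 SD, cut at about -0.22 in these data, passing the limit was not always enough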;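 also: slope of raw intensity against log time taken from 70 to 1610 s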); settings: recombinant KvBeta, 4-cyanobenzaldehyde reduction, at 10 µM, stronger effect = higher value
Chain of Voltage-gated potassium channel subunit beta-2 (Rattus norvegicus) (P62483 whole entry, looked up): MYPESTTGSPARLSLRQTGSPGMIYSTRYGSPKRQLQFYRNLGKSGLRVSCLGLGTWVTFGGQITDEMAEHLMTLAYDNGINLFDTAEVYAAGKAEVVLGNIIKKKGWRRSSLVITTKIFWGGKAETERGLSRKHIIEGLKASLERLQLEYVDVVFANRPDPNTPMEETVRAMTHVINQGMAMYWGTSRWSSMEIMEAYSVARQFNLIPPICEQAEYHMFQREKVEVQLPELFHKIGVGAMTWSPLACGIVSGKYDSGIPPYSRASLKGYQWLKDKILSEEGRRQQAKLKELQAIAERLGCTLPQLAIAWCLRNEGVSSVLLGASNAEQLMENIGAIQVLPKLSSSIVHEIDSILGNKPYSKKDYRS

[5] = molecular target: Voltage-gated potassium channel subunit beta-2 (Rattus norvegicus) (UniProt P62483); test: KvBeta positive modulators, primary screen, biochemical, NADPH fluorescence (AID 623;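 active = NADPH fluorescence slope more negative than the mean of all samples by about 3 SD, 99.7% confidence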;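 also: fluorescence intensity change per second fitted from 20 to 320 s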); settings: Recombinant KvBeta, NADPH fluorescence decrease slope, 10 min; at 10 µM; stronger effect = lower value
[6] = molecular target: Alpha-2C adrenergic receptor (Homo sapiens) (UniProt P18825); test: modulators of alpha2C/GIRK thallium flux, primary screen, cell-based, HEK293 alpha2C/GIRK1/2 (AID 624;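 active = fluorescence slope after compound addition differing from the mean of all screened samples at 99.7% confidence, in either direction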;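 also: slope of fluorescence ratio to pre-addition baseline per second over 15 to 24 s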); settings: thallium flux BTC fluorescence, at 10 µM, actives lie on both sides
Chain of Alpha-2C adrenergic receptor (Homo sapiens) (P18825 whole entry, looked up): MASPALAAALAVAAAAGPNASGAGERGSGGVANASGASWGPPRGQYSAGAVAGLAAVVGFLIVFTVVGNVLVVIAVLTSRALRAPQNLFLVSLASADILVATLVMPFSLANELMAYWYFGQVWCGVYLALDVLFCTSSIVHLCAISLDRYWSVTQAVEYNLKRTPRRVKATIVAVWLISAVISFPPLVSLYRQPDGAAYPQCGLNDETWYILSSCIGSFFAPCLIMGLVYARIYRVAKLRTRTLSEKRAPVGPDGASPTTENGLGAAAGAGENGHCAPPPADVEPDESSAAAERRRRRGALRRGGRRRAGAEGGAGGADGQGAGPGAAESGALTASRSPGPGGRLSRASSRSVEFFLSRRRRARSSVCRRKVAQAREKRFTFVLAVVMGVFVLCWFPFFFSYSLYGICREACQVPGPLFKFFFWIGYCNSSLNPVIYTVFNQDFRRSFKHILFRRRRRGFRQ

[7] = inhibitors of Sendai virus-induced IRF3 signaling, primary screen, TLR/RLR signaling modifier project, cell-based, Sendai virus stimulus, luciferase, 10K MLSCN set (AID 602276;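 active = inhibition at or above 50% at 10 µM; inactive = inhibition below 50%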;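 also: firefly luciferase from ISG56 promoter only with Renilla not read in this screen; 0% = Sendai virus plus DMSO and 100% = medium plus DMSO without virus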); settings: HEK293 RL24 IRF3 luciferase reporter, at 10 µM, stronger effect = higher value
[8] = inhibitors of poly I:C-induced TLR3 signaling, primary screen, cell-based, poly I:C stimulus, luciferase, 10K MLSCN set (AID 602277;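 active = inhibition of the reporter signal at or above 50%; inactive = inhibition below 50%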); settings: HEK293-TLR3 RL24 IRF3 luciferase reporter, at 10 µM, stronger effect = higher value

Row | Compound | cell count [1] | inhibition [1] | inhibition of aggregation [2] | nuclei count [2] [%] | inhibition [3] | nuclei count [3] [%] | fluorescence slope [4] | NADPH fluorescence slope [5] | slope [6] | inhibition [7] | inhibition [8]
1 | Cc1cc(C)c2c(n1)nn1c(N3CCOCC3)cc(C)nc21 | 503 | -6.3% (inactive) | 5.7% (inactive) | 81.9 | -56.5% (inactive) | 123 | -0.0426 (active) | -2.7e-06 (inactive) | 0.00599 (inactive) | 2.18% (inactive) | 3.21% (inactive)
2 | COc1ccc(-c2noc(CN(C(=O)C(C)(C)C)C(C)C)n2)cc1 | 420 | 5% (inactive) | 10.8% (inactive) | 93 | -73% (inactive) | 117 | -0.43 (inactive) | -5.1e-05 (inactive) | 0.00416 (inactive) | -16.3% (inactive) | -34% (inactive)
3 | COP(C)(=O)c1c(C)nn(-c2ccccc2)c1C (stereo not drawn) | 558 | 6.8% (inactive) | -0.1% (inactive) | 95.4 | -11.2% (inactive) | 112 | -0.424 (inactive) | -2.1e-06 (inactive) | 0.00629 (inactive) | 8.87% (inactive) | 37.6% (inactive)
4 | N#Cc1ccc(COC(=O)Cn2nnc(-c3ccccc3)n2)cc1 | 503 | -15.2% (inactive) | -8.3% (inactive) | 98.8 | -124% (inactive) | 121 | -0.614 (inactive) | -1.6e-05 (inactive) | 0.00648 (inactive) | 9.56% (inactive) | 19.4% (inactive)
5 | CCOC(=O)N1CCC(N2CC34C=CC(O3)C(C(=O)O)C4C2=O)CC1 (stereo not drawn) | 811 | 4.4% (inactive) | 14.5% (inactive) | 106 | -9.6% (inactive) | 114 | -0.552 (inactive) | 2.3e-05 (inactive) | 0.00719 (inactive) | 4.63% (inactive) | 12.4% (inactive)
6 | N#CCCN1CCN(S(=O)(=O)c2ccc(S(=O)(=O)NC3CCCCC3)cc2)CC1 | 645 | -2.4% (inactive) | -20.2% (inactive) | 124 | -47.2% (inactive) | 115 | -0.584 (inactive) | -4.3e-06 (inactive) | 0.00631 (inactive) | 14.1% (inactive) | 32.4% (inactive)
7 | O=S(=O)(c1ccc(Br)s1)N1CCN(c2ccccc2)CC1 | 660 | 6.3% (inactive) | 0.1% (inactive) | 90.2 | 14.4% (inactive) | 102 | -0.289 (inactive) | -3e-05 (inactive) | 0.00522 (inactive) | 10.7% (inactive) | 13.7% (inactive)
8 | O=C(O)C1CC=CCC1C(=O)NCc1ccccc1 (stereo not drawn) | 625 | 6% (inactive) | -11% (inactive) | 107 | -28.4% (inactive) | 107 | -0.41 (inactive) | 3.8e-06 (inactive) | 0.00502 (inactive) | 10% (inactive) | 11.4% (inactive)
9 | CC(C)CC(OC(=O)c1cccs1)C(=O)NCc1ccco1 (stereo not drawn) | 364 | 19.1% (inactive) | -9% (inactive) | 91.6 | 2.7% (inactive) | 106 | -0.425 (inactive) | -2.5e-05 (inactive) | 0.00495 (inactive) | 6.99% (inactive) | 11.5% (inactive)
10 | CC1CCc2nn(CC(=O)NCc3ccc4c(c3)OCO4)cc2C1 (stereo not drawn) | 673 | -6.1% (inactive) | 1.1% (inactive) | 103 | -80.8% (inactive) | 124 | -0.506 (inactive) | -2.4e-05 (inactive) | 0.00628 (inactive) | 7.66% (inactive) | 18% (inactive)
11 | C=CCn1c(SCC(=O)C(C)(C)C)nnc1-c1ccccn1 | 583 | -3.4% (inactive) | 16.4% (inactive) | 83.3 | 9.2% (inactive) | 90.9 | -0.291 (inactive) | -5.6e-05 (inactive) | 0.00526 (inactive) | 12.5% (inactive) | 18.5% (inactive)
12 | CCCC(=O)OCCn1c(Br)nc2c1c(=O)[nH]c(=O)n2C | 627 | -9.1% (inactive) | -10% (inactive) | 127 | -46.5% (inactive) | 121 | -0.509 (inactive) | -3.2e-05 (inactive) | 0.00531 (inactive) | 20.4% (inactive) | 15.6% (inactive)
13 | O=C(NCC1CCCO1)C1c2ccccc2C(=O)N1C1CCCCCC1 (stereo not drawn) | 445 | -9.2% (inactive) | -4.3% (inactive) | 101 | -38.3% (inactive) | 109 | -0.621 (inactive) | 2.7e-06 (inactive) | 0.00613 (inactive) | 11.3% (inactive) | 15.1% (inactive)
14 | COc1ccc(C2c3c(oc4ccccc4c3=O)C(=O)N2c2ccc(C)cn2)cc1OC (stereo not drawn) | 865 | 0% (inactive) | -13.4% (inactive) | 75 | -34.6% (inactive) | 103 | -0.605 (inactive) | 6.8e-06 (inactive) | 0.00601 (inactive) | -0.686% (inactive) | -4.49% (inactive)
15 | COc1ccc(CNC(=O)c2nnn(Cc3ccc(OC)cc3)c2N)cc1 | 649 | 2.8% (inactive) | -8.9% (inactive) | 84.9 | -6.7% (inactive) | 92.2 | -0.624 (inactive) | -2.4e-05 (inactive) | 0.00639 (inactive) | 12.2% (inactive) | 22.1% (inactive)
16 | Cc1nc2ccccc2c(=O)n1CC(=O)N1CCOCC1 | 558 | -17.1% (inactive) | 11.6% (inactive) | 78.3 | 22.8% (inactive) | 89.9 | -0.503 (inactive) | -4.9e-05 (inactive) | 0.00461 (inactive) | 14.1% (inactive) | 13.2% (inactive)
17 | O=C(NCC1CCCO1)C1CCCN(S(=O)(=O)c2cccc3nsnc23)C1 (stereo not drawn) | 801 | -1.6% (inactive) | 30.3% (inactive) | 122 | -30.2% (inactive) | 114 | -0.434 (inactive) | 6e-05 (inactive) | 0.00536 (inactive) | 0.526% (inactive) | -1.36% (inactive)
18 | CCOC(=O)C(C#N)C(c1cccnc1)c1c(C)[nH][nH]c1=O (stereo not drawn) | 710 | -7.5% (inactive) | -3.8% (inactive) | 93 | -131% (inactive) | 101 | -0.325 (inactive) | -3.9e-05 (inactive) | 0.0052 (inactive) | 6.49% (inactive) | 9.18% (inactive)
19 | Cc1occc1-c1nnc(SCC(=O)c2ccc(F)cc2)n1Cc1ccco1 | 370 | 5% (inactive) | 21.2% (inactive) | 87.3 | -42.8% (inactive) | 107 | -0.393 (inactive) | 2e-06 (inactive) | 0.00656 (inactive) | 9.07% (inactive) | 12% (inactive)
20 | O=C(CN1CCC(NC(=O)c2ccc(F)cc2)CC1)NCc1ccccc1F | 435 | 4.6% (inactive) | -0.1% (inactive) | 101 | -192% (inactive) | 110 | -0.438 (inactive) | -6.6e-06 (inactive) | 0.00564 (inactive) | 10.1% (inactive) | 23.8% (inactive)
21 | CN=C(Nc1ccc2c(c1)OCO2)SC1CC(=O)N(c2ccccc2)C1=O (stereo not drawn) | 699 | 11% (inactive) | 6.4% (inactive) | 95.4 | 7.9% (inactive) | 112 | -0.381 (inactive) | -3.2e-05 (inactive) | 0.00557 (inactive) | 10% (inactive) | 17.2% (inactive)
22 | CCCCN(C)C(=O)c1ccc(CS(=O)(=O)c2ccccc2C)o1 | 315 | -10.4% (inactive) | 10.5% (inactive) | 65.2 | -44.3% (inactive) | 111 | -0.569 (inactive) | -1.2e-05 (inactive) | 0.00658 (inactive) | 7.73% (inactive) | 13.7% (inactive)
23 | COc1ccc(Cl)cc1S(=O)(=O)n1cnc2ccccc21 | 725 | -4.8% (inactive) | -5.8% (inactive) | 92.3 | -42.3% (inactive) | 104 | -0.403 (inactive) | 9.7e-06 (inactive) | 0.00504 (inactive) | 19.3% (inactive) | 31.3% (inactive)
24 | O=C1C(Cl)=C(NCC2CCCO2)C(=O)N1CCc1ccccc1 (stereo not drawn) | 711 | -10% (inactive) | 9.2% (inactive) | 102 | 27.8% (inactive) | 107 | -0.448 (inactive) | 1.5e-05 (inactive) | 0.00576 (inactive) | -53.6% (inactive) | -108% (inactive)
25 | Cc1ccc(C(C)C)c(OCCn2c(=O)oc3ccccc32)c1 | 540 | -5.9% (inactive) | 0.7% (inactive) | 89.4 | -32.5% (inactive) | 77.7 | -0.416 (inactive) | 2.5e-05 (inactive) | 0.00298 (inactive) | -13.6% (inactive) | -27.2% (inactive)
26 | O=C(c1ccccc1Cl)N1CCc2ccccc2C1 | 645 | -4.9% (inactive) | 17.3% (inactive) | 97.3 | -68.8% (inactive) | 112 | -0.478 (inactive) | -0.000194 (inactive) | 0.00482 (inactive) | -6.82% (inactive) | -17% (inactive)
27 | CC1Cc2ccccc2N1C(=O)C12CCC(C)(C(=O)C1)C2(C)C (stereo not drawn) | 387 | -1.6% (inactive) | -6.9% (inactive) | 99.5 | -141% (inactive) | 116 | -0.544 (inactive) | -7.5e-05 (inactive) | 0.00468 (inactive) | -4.72% (inactive) | 1.25% (inactive)
28 | O=C(CSc1ncc(-c2ccc(F)cc2)[nH]1)N1CCCCC1 | 425 | 0% (inactive) | -11% (inactive) | 78.3 | -25.6% (inactive) | 106 | -0.331 (inactive) | -5.1e-05 (inactive) | 0.00631 (inactive) | -13% (inactive) | -71.4% (inactive)
